High-throughput results: PubChem, several laboratories
A selection: hits, their analogues and other compounds. The true share with any hit is near 3.8%.
Cardio protect – cardioprotection against H2O2-induced cell death, primary screen, uHTS, H9c2 cells, ATPLite luminescence; AID 588492, 2011; protection from H2O2 cell death, % at 20 µM; H9c2 cardiomyocytes, H2O2 injury protection, 2 h; 360,000 tested, 0.63% active;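 active means compounds giving at least 50% protection of heart cells from peroxide-induced death in the single-dose screen, raw or plate-pattern-corrected value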;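 further: 0% = DMSO wells with peroxide and 100% = DMSO wells without peroxide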
Yeast superoxide – reduction of superoxide in aged yeast, primary screen, HTS; S. cerevisiae aged cells, superoxide DHE fluorescence; stronger effect = lower value; superoxide response (% of plate mean), % at 10 µM; 330,000 tested, 0.18% active; AID 2690, 2010;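 active means superoxide response under a set limit, about three screen SD below normal, cut at about 65% in these data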;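 further: yeast aged for seven days with compound at 30 °C before DHE staining; 100% = average MFI of all compound-treated wells on the plate with controls excluded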
FAS-TE inh – FAS thioesterase domain inhibitors, primary screen, biochemical, fluorescence intensity, uHTS. Fatty acid synthase (Homo sapiens), P49327. AID 602261, 2012. 360,000 tested, 0.67% active. recombinant FAS-TE, OMFH fluorogenic substrate, fluorescence endpoint. inhibition, % at 15 µM;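 active means compounds whose normalised, plate-corrected inhibition of enzyme fluorescence in the single-dose primary screen is 50% or more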;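 further: 0% = DMSO with enzyme and 100% = substrate without enzyme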
MPTP inh – mitochondrial permeability transition pore inhibitors, primary screen, biochemical, isolated mouse mitochondria, absorbance | AID 602449, 2012 | inhibition, % at 10 µM | 360,000 tested, 1.4% active | Ca2+ swelling absorbance, 30 min;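 active means inhibition of 50% or more, scaled per plate between neutral and stimulator controls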;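 further: 0% = DMSO wells given calcium and 100% = 1 mM EGTA wells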
SUMO Mot1 rescue – yeast Mot1-301 growth rescue at high temperature, primary screen, SUMOylation pathway inhibitor project, S. cerevisiae, ATP luminescence, 38.5C; S. cerevisiae Mot1-301 growth rescue; percent above DMSO median, 100 means doubled; growth rescue, % at 18.8 µM; 320,000 tested, 1% active; AID 2716, 2010;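 active means every valid replicate shows activation above 250% relative to neutral control wells; inactive means the rest, any valid replicate at or below 250%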;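 further: OY570 slx delta 5 strain wells were the positive control but not used for scaling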
aDG glyco act – activators of alpha-DG glycosylation, primary screen, uHTS, Pro5-aDG cells, AlphaScreen. alpha-DG glycosylation AlphaScreen (IIH6); 0% Pro5, 100% B10-LARGE cell signal. activation, % at 10 µM. 360,000 tested, 0.22% active;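 active means activation of at least 8% versus controls, or a plate z-score of at least 8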;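 further: Pro5 are CHO cells carrying HIG-tagged alpha-DG that lacks glycosylation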
MPTP counter – fluorescence retest of MPTP screen hits in isolated mitochondria, single concentration | shares compounds with MPTP inh | membrane potential, Rhodamine 123 fluorescence | inhibition, % at 10 µM | 5,000 tested, 78% active; in the data active means inhibition above about 22%;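 further: 0% = DMSO vehicle and 100% = positive control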
MPTP abs DR – mitochondrial permeability transition pore inhibitors, dose response, biochemical, absorbance, uHTS hits; IC50, µM; isolated mitochondria swelling; 780 tested, 58% active; shares compounds with MPTP inh; in the data active means IC50 below about 20 µM
MPTP cs DR – fluorescent counter-screen in isolated mitochondria, dose response, counter-screen for MPTP inhibitor project, biochemical, fluorescence, uHTS hits; shares compounds with MPTP inh; IC50, µM; 780 tested, 49% active; isolated mitochondria counterscreen, fluorescence read-out; AID 651564, 2012; in the data active means IC50 below about 80 µM
Active calls of the source: *.

What do the screens show for `CCOC(=O)c1ccc(N2CCN(c3ccccc3F)CC2)c(NC(=O)Nc2cccc(OC)c2)c1`?
Cardio protect: 6; Yeast superoxide: 83; FAS-TE inh: 38; MPTP inh: 78*; SUMO Mot1 rescue: -4; aDG glyco act: 0; MPTP counter: 84*

What do the screens show for `O=S(=O)(Nc1nc(-c2sccc2Cl)cs1)c1cc(Cl)ccc1Cl`?
Cardio protect: 2; Yeast superoxide: 109; FAS-TE inh: 22; MPTP inh: 78*; SUMO Mot1 rescue: 0; aDG glyco act: 0; MPTP counter: 51*

Results for CC(C)c1noc2ncc(C(=O)c3cc(Cl)cc(Cl)c3O)cc12 ?
Cardio protect: -34; Yeast superoxide: 90; FAS-TE inh: 6; MPTP inh: 94*; SUMO Mot1 rescue: 10; aDG glyco act: 0; MPTP counter: 105*

What do the screens show for `COc1ccc(C2=NCC(CSc3nnc(-c4ccc5c(c4)OCO5)o3)S2)cc1` (stereo not given)?
Cardio protect: -20; Yeast superoxide: 102; FAS-TE inh: 24; MPTP inh: 58*; SUMO Mot1 rescue: 3; aDG glyco act: 1; MPTP counter: 81*

What do the screens show for `COc1ccc(C(=O)OC2CCCCC2CN(C)C)cc1` (stereo not given)?
Cardio protect: -2; Yeast superoxide: 88; FAS-TE inh: -8; MPTP inh: 1; SUMO Mot1 rescue: -10; aDG glyco act: 0

How did O=S(=O)(Nc1ccc(O)c(Sc2nc3ccccc3s2)c1)c1ccc(F)cc1 do in these assays?
Cardio protect: -11; Yeast superoxide: 105; FAS-TE inh: 10; MPTP inh: 78*; SUMO Mot1 rescue: -9; aDG glyco act: 0; MPTP counter: 55*

What do the screens show for `O=C(NCCc1ccccc1)C(=O)c1cn(CC(=O)N2CCCC2)c2ccccc12`?
Cardio protect: 3; Yeast superoxide: 104; FAS-TE inh: 2; MPTP inh: 0; SUMO Mot1 rescue: 7; aDG glyco act: 0

How did Cc1cc(C)cc(OCC(=O)Nc2ccccc2N2CCCCC2)c1 do in these assays?
Cardio protect: -30; Yeast superoxide: 101; FAS-TE inh: 32; MPTP inh: -1; SUMO Mot1 rescue: 10; aDG glyco act: 0

Results for Cc1ccc(NS(=O)(=O)c2sc3ccc(Cl)cc3c2C)cc1 ?
Cardio protect: -15; Yeast superoxide: 115; FAS-TE inh: 48; MPTP inh: 66*; SUMO Mot1 rescue: 665*; aDG glyco act: 0; MPTP counter: 63*

How did O=S(=O)(/C=C/c1ccccc1)NC1CCCCCC1 do in these assays?
Cardio protect: -9; Yeast superoxide: 97; FAS-TE inh: 10; MPTP inh: -1; SUMO Mot1 rescue: 31; aDG glyco act: 0

Results for O=[N+]([O-])c1cc(-c2n[nH]c(-c3ccccc3)n2)cc([N+](=O)[O-])c1 ?
Cardio protect: -9; Yeast superoxide: 92; FAS-TE inh: 16; MPTP inh: 72*; SUMO Mot1 rescue: 82; aDG glyco act: 0; MPTP counter: 9; MPTP abs DR: 20*; MPTP cs DR: <2.5*

How did O=C(NC(NC(=S)Nc1c(Cl)cccc1Cl)C(Cl)(Cl)Cl)OCc1ccccc1 (stereo not given) do in these assays?
Cardio protect: -24; Yeast superoxide: 97; FAS-TE inh: 28; MPTP inh: 100*; SUMO Mot1 rescue: 96; aDG glyco act: 1; MPTP counter: 67*

Results for COc1cc(NC(=S)NCCC(c2ccccc2)c2ccccc2)cc(OC)c1 ?
Cardio protect: -13; Yeast superoxide: 92; FAS-TE inh: 26; MPTP inh: 78*; SUMO Mot1 rescue: 1; aDG glyco act: 1; MPTP counter: 92*

What do the screens show for `Cn1nccc1C(=O)Nc1ccc(Cl)cc1`?
Cardio protect: 6; Yeast superoxide: 94; FAS-TE inh: -4; MPTP inh: -2; SUMO Mot1 rescue: -2; aDG glyco act: 0

How did COC(=O)c1ccc(C)c(NC(=O)CCCN2C(=O)NC(C)(C)C2=O)c1 do in these assays?
Cardio protect: -2; Yeast superoxide: 86; FAS-TE inh: -8; MPTP inh: 0; SUMO Mot1 rescue: -13; aDG glyco act: 0

Results for CC(=O)N(C)c1nc(N)n(-c2ccccc2)n1 ?
Cardio protect: 3; Yeast superoxide: 94; FAS-TE inh: -7; MPTP inh: 107*; SUMO Mot1 rescue: 6; aDG glyco act: 0; MPTP counter: -3; MPTP abs DR: >100; MPTP cs DR: >80

Results for CC(C)C(N)c1csc(NC(=O)Nc2ccc(OC(F)(F)F)cc2)n1 (stereo not given) ?
Cardio protect: -21; FAS-TE inh: -5; MPTP inh: 70*; aDG glyco act: 2; MPTP counter: 88*

How did COc1ccc(NC(=O)C2CCCN2C(=O)NC2CCCCC2)cc1 (stereo not given) do in these assays?
Cardio protect: -2; Yeast superoxide: 80; FAS-TE inh: 1; MPTP inh: -1; SUMO Mot1 rescue: 12; aDG glyco act: 0

What do the screens show for `Cc1ccc(N/N=C(\C#N)C(N)=S)cc1C`?
Cardio protect: -23; Yeast superoxide: 96; FAS-TE inh: 0; MPTP inh: 67*; SUMO Mot1 rescue: -18; aDG glyco act: 0; MPTP counter: 89*
